# Source: PubChem (several laboratories)
# The full list was thinned out, with hits kept by preference.
# NRP1-CendR mod: alters CendR peptide binding to human NRP-1. FAM-RPARPAR peptide binding to NRP-1, fluorescence polarization. inhibition, % at 25 µM. 360,000 tested, 0.85% active;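 active = inhibition or corrected inhibition above about 18%, plus a signal ratio from 0.5 to 1.5, limit read from the data, passing the limit was not always enough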
# ALR H2O2 inh: human ALR oxidase inhibition via reduced H2O2; 290,000 tested, 3.8% active; P55789; inhibition, % (no concentration beside the values); purified ALR, DTT oxidation, H2O2 HRP-luminol luminescence;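 active = mean replicate inhibition above about 79%, with every replicate also reaching it, limit read from the data; inconclusive = only one of the two criteria met; inactive = mean below limit and not every replicate reaching it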
# Target sequence (P55789 whole entry, looked up): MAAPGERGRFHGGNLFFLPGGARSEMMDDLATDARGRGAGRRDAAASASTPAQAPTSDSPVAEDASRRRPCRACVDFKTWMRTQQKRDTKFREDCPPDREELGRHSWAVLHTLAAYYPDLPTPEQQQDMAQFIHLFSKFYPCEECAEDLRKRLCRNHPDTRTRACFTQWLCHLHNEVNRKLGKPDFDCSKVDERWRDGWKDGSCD
# PglD inh: blocks C. jejuni PglD acetyltransferase activity; inhibition, % at 12.5 µM; 360,000 tested, 0.098% active; purified PglD enzyme, DTNB colorimetric CoA detection; in the data active = inhibition above about 16%, passing the limit was not always enough; inconclusive = no clear call, values can overlap the other calls
# PDI inh: PDI (human) enzyme inhibition; PDI insulin aggregation turbidity, A650, 90 min; inhibition, % at 10 µM; P07237; 350,000 tested, 0.052% active;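 active = mean inhibition across replicates of 30% or more, whatever share of single replicates reach that level; inconclusive = mean inhibition below 30% while every single replicate reaches 30%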
# ERp5 inh: ERp5 (human) disulfide isomerase inhibition. inhibition, % at 9.99 µM. ERp5 insulin aggregation, absorbance 650 nm, 90 min. AID 651711. Q15084. 350,000 tested, 0.05% active;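 active = mean replicate inhibition above about 25%, with every replicate also reaching it, limit read from the data, passing the limit was not always enough; inconclusive = only one of those two criteria met; inactive = neither criterion met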
# ARNT TACC3 PPI: disrupts binding between human ARNT and TACC3 | Q9Y6A5 | inhibition, % at 9.99 µM | AID 623870 | 390,000 tested, 0.66% active | AlphaScreen His-ARNT PAS-B/GST-TACC3 binding, luminescence; TACC3 fragment carries E629A point mutation;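 active = mean inhibition of replicates at least 50% and at least half of replicates each reaching 50%; inconclusive = half or more replicates reach 50% but mean below 50%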;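 note: 0% = complete ARNT plus TACC3 wells and 100% = ARNT alone without TACC3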
# Numbers without * were called inactive; ? = inconclusive; . = no result given; ! = not active in a repeat.
SMILES,NRP1-CendR mod,ALR H2O2 inh,PglD inh,PDI inh,ERp5 inh,ARNT TACC3 PPI
CCCC1=C(C(=O)OCC)C(c2ccc(N(C)C)cc2)n2ncnc2N1 (stereo unspecified),-5,98*,-1,3,.,-5
O=c1nc(N/N=C/c2ccccn2)cn[nH]1,8,.,.,-2,2,64*
CCc1nc(Nc2ccc(O)cc2)c2oc3ccccc3c2n1,6,93*,.,-25,4,-8
C=CCC1NS(=O)(=O)OCC1NC(=O)OCC(Cl)(Cl)Cl (stereo unspecified),18,.,0,-5,12,-8
O=C(C[C@@H]1C[C@@H]2c3cc(NC(=O)CC4CC4)ccc3O[C@@H]2[C@H](CO)O1)NCc1ccc(-c2ccccc2)cc1,.,.,2,.,-9,0
Nc1cc(S(=O)(=O)O)cc([N+](=O)[O-])c1O,28*,.,.,-3,-10,-1
Cn1nc(C(=O)Nc2cccnc2)c2ccccc2c1=O,-6,-14,2,1,.,46*
CS(=O)(=O)c1cccc(C(=O)Nc2cccc(-c3nc4ccccc4[nH]3)c2)c1,2,99*,-1,5,3,33
COCC(=O)Nc1ccc2c(c1)C(=O)N(C)[C@@H]1CC[C@H](CC(=O)Nc3ccccc3)O[C@H]1CO2,.,.,-2,.,5,0
O=C(c1ccccc1-c1ccccc1)N1CCCCC1,23*,-3,.,-6,2,-3
COP(=O)(OC)C(Nc1ccc(C)cc1)c1ccc([N+](=O)[O-])cc1 (stereo unspecified),-3,83*,3,5,-2,-3
c1ccc2sc(SCc3ccc(-c4nnco4)cc3)nc2c1,-6,-4,1,9,.,-2
CCN(CC)c1ccc(Nc2cc3n(c(=O)n2)CCc2cc(OC)c(OC)cc2-3)cc1,-67,100*,.,-10,3,.
COc1cc(Nc2cccc(-c3ccccc3)n2)cc(OC)c1OC,30*,.,4,-5,-8,.
Cc1cccc(NC(=O)[C@@H]2CCCN2C(=O)OC(C)(C)C)c1,6,-1,-3,-26,3,-6
Nc1ccc(N)c(C(=O)O)c1,11,-27,-3,18,.,47*
Cc1cc(C)cc(NC(=O)CSc2nc3nc(C)cc(C)c3c(=O)[nH]2)c1,-9,99*,0,-4,5,0
CC(=O)Nc1ccc2c(c1)C(=O)N(C)[C@H]1CC[C@H](CC(=O)Nc3ccc(C)cc3)O[C@@H]1CO2,.,.,-3,.,.,2
COc1ccc(-c2nc(-c3ccccn3)nc(N3CCN(C)CC3)c2C#N)cc1,7,46,-6,7,0,19
CCN(CC)C(=O)c1nc[nH]c1C(=O)N1CCN(c2ccccc2)CC1,30*,39,3,-6,9,-4
C[C@H](CO)N1C[C@H](C)[C@H](CN(C)S(C)(=O)=O)OCCCC[C@H](C)Oc2ccc(NC(=O)Cc3ccccc3)cc2C1=O,.,.,-1,.,1,1
O=C(NC1Cc2ccccc2C1)[C@@H]1[C@@H](CO)[C@@H]2Cn3c(ccc(-c4ccccc4)c3=O)[C@H]1N2,.,.,0,.,1,-1
N#C/C(=N\O)c1nc(-c2ccccc2)cs1,-1,89*!,6,0,.,-7
COc1ccc(NC(=O)N(C)C[C@H]2OCCCC[C@H](C)Oc3ccc(NC(=O)c4ccccc4)cc3C(=O)N([C@H](C)CO)C[C@@H]2C)cc1,.,.,0,.,-4,0
C=CCn1c(OCc2ccccc2)n[nH]c1=S,0,96*,4,7,1,14
SMILES,NRP1-CendR mod,ALR H2O2 inh,PglD inh,PDI inh,ERp5 inh,ARNT TACC3 PPI
O=C(COc1ccc(S(=O)(=O)N2CCCC2)cc1)Nc1ccc2c(c1)OCCO2,36*,1,2,11,8,.
CN(C)c1ccc(NC(=O)C(=O)C2C(=O)Nc3ccccc32)cc1 (stereo unspecified),-14,58,3,-1,14,-2
O=C(N/N=C1/CCS(=O)(=O)c2ccc(F)cc21)c1cccnc1,20,-3,2,0,12,-8
COc1ccc2c3c([nH]c2c1)[C@@H](CO)N(C(=O)c1ccncc1)CC31CN(C(=O)c2ccncc2)C1,.,.,.,.,4,.
C=CCNC(=O)C1CC(=O)N(c2ccc(OCC(=O)NCc3ccccc3)cc2)C1 (stereo unspecified),26*,-6,-4,-5,.,-1
O=C(Nc1ccc2c(c1)CCC2)c1ccc(F)c(S(=O)(=O)N2CCOCC2)c1,25*,11,.,3,.,24
N#Cc1c(N)nc2c(c1N)CC(COc1ccccc1)O2 (stereo unspecified),11,-18,2,4,.,-1
COc1ccc2c3c(n(C)c2c1)[C@@H](CO)N(C(=O)C1CCCC1)CC31CCN(Cc2cccc(F)c2)CC1,.,.,.,.,-5,.
CN(C)c1ccc(C=Nc2cnn(C)c2C(N)=O)cc1,-2,98*,-1,6,.,7
CC(C)N1CCC(n2nccc2NC(=O)c2ccc3c(c2)OCO3)CC1,16,-1,1,-5,7,-9
CCOc1ccc(NC(=O)CCN2CCN(c3ccccc3)CC2)cc1,9,18,-3,-4,.,1
O=C(NN1C(=O)CSC1=S)C(=O)NN1C(=O)CSC1=S,-12,42,0,2,4,59*
C[C@H]1CN([C@@H](C)CO)C(=O)c2cccc(NC(=O)Nc3ccc(C(F)(F)F)cc3)c2O[C@@H]1CN(C)Cc1ccc(C(=O)Nc2ccccc2N)cc1,.,.,.,.,-1,.
COc1ccc(NC(=O)Nc2ccc3c(c2)C(=O)N([C@@H](C)CO)C[C@H](C)[C@@H](CN(C)C(=O)Nc2c(C)noc2C)OCCCC[C@H](C)O3)cc1,.,.,-2,.,1,5
CC(=O)Nc1ccc(NC(=O)COC(=O)CCCc2c[nH]c3ccccc23)cc1,1,94*,1,1,-1,-1
O=C(CNC(=O)c1ccccc1Br)N/N=C/c1ccco1,-5,-3,2,12,3,6
Cc1ccc(NC(=O)CSc2nnc(-c3ccccn3)n2C)cc1,2,-4,-3,3,.,9
CN1C(=O)CC(C(=O)O)SC1=Nc1cc(Cl)cc(Cl)c1 (stereo unspecified),-3,3,-7,5,.,-3
COc1cccc(S(=O)(=O)N[C@H]2CC[C@H](CCNC(=O)Cc3ccncc3)O[C@@H]2CO)c1,.,.,-3,.,10,.
C[C@@H]1CN([C@@H](C)CO)C(=O)c2cc(NS(=O)(=O)c3ccc(Cl)cc3)ccc2O[C@H]1CN(C)CC1CC1,.,.,3,.,-5,-2
Cc1cnc(C(=O)OCC(=O)N2c3ccccc3NC(=O)C2(C)C)cn1,-1,-2,4,8,.,-2
CC(C)Cn1c(-c2csc3ccccc23)n[nH]c1=S,1,95*,11,7,.,-19
CNC(=S)Nc1ccc(Nc2ccccc2)cc1,14,99*,-3,-1,.,5
